Measured values published in PubChem BioAssay (NCATS).
Results filed as inconclusive are left out. Entries that show only a call come without a potency. Values without a mark were called inactive. Activity calls are given as the source filed them. The call rests on the fitted dose curve; in most records, active means well fitted inhibition curve with a large enough effect; inconclusive means small, poorly fitted or top-dose-only effect; inactive means no such curve, though single readings can be large or run the other way.

System: Zika virus NS2B-NS3 protease (unlinked complex)
Assay: Primary screen GU Rhodamine qHTS for Zika virus inhibitors: Unlinked NS2B-NS3 protease assay (AID 1347159); further: nearly all actives have a fitted effect of over 60% in size
Settings: Recombinant ZIKV NS2B-NS3 protease, Rhodamine110 substrate fluorescence; series mostly up to 107 µM
Procedure, shortened: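 Compounds, tested up to 114 microM, were incubated for 15 minutes with 25 nM unlinked NS2B-NS3 protease at pH 8.0. Cleavage of 1.5 microM Rhodamine110 substrate was then followed by fluorescence for 15 minutes.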

Compound	Potency
COc1ccc([C@H]2CNC(=O)C2)cc1OC1CCCC1	inactive
CC1=C(C)C(=O)OC(C(C)C2CCC3C4C5OC5C5(O)CC(OC6OC(CO)C(OC7OC(C)C(O)C(O)C7O)C(O)C6O)CC(O)C5(C)C4CCC23C)C1 (stereo unspecified)	inactive
CC(C)=CCC[C@](C)(O)[C@H]1CC[C@]2(C)[C@@H]1[C@H](O)CC1[C@@]3(C)CC[C@H](O)C(C)(C)C3[C@@H](O[C@@H]3O[C@H](CO)[C@@H](O)[C@H](O)[C@H]3O[C@@H]3OC[C@@H](O)[C@H](O)[C@H]3O)C[C@]12C (stereo partly specified)	inactive
CCOc1ccc2nc(SCCN3CCOCC3)[nH]c2c1	inactive
Cc1nc2sc(C(=O)NCc3ccncc3)c(N)c2c(C)c1Cl	inactive
O=C1NC(Cc2c[nH]c3ccccc23)C(=O)NC1Cc1cnc[nH]1 (stereo unspecified)	inactive
O=C(/C=C/c1cccc(S(=O)(=O)Nc2ccccc2)c1)NO	inactive
O=C(CN1C(=O)C2(CCCC2)NCC1c1cc(F)cc(F)c1)Nc1ccc2c(c1)CC1(C2)C(=O)Nc2ncccc21 (stereo unspecified)	inactive
Cc1ccc(F)cc1C(=O)Nc1ccc(C(=O)N2Cc3cccn3Cc3ccccc32)c(Cl)c1	inactive
CC[C@H](C)[C@H](NC(=O)[C@H]([C@@H](C)CC)N(C)C(C)=O)C(=O)N[C@H](C(=O)N[C@@H](CC(C)C)C(=O)[C@@]1(C)CO1)[C@@H](C)O	inactive

System: Zika virus NS2B-NS3 protease (linked construct)
Assay: Primary screen NINDS Rhodamine qHTS for Zika virus inhibitors (AID 1347160); further: nearly all actives have a fitted effect of over 55% in size; further: potency means the concentration at half of the fitted maximal effect
Settings: purified NS2B-NS3 protease, Rhodamine110 substrate fluorescence; series mostly up to 57.1 µM
Procedure, shortened: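 Percent inhibition, normalized to uninhibited and enzyme-free controls, is fitted to a 4-parameter Hill equation. Fluorescence change comes from a 15-min cleavage of 1.5 microM bis-peptide Rhodamine110 substrate by 25 nM linked NS2B-NS3 at room temperature.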

Compound	Potency	activity change, negative = inhibition
O=S(=O)(NCC1CC1)c1ccc(Nc2nccc(N3CCCc4cc(O)ccc43)n2)cc1	inactive	–
C[C@@H]1O[C@@H](O[C@H]2[C@H](O)[C@@H](O[C@@H]3O[C@H](CO)[C@@H](O)[C@H](O[C@@H]4O[C@H](CO)[C@@H](O)[C@H](O)[C@H]4O)[C@H]3O)[C@H](O[C@H]3CC[C@@]4(C)C(=CC[C@@H]5C4CC[C@@]4(C)C5C[C@@H]5OC6(CC[C@@](C)(CO[C@@H]7O[C@H](CO)[C@@H](O)[C@H](O)[C@H]7O)O6)[C@@H](C)[C@@H]54)C3)O[C@@H]2CO)[C@H](O)[C@H](O)[C@H]1OC1OC(CO)C(O)C(O)C1O (stereo partly specified)	–	-10.4% [at 10.7 µM]
COc1cccc(-c2cc(NCc3ccc4c(c3)OCO4)nc(N)n2)c1	inactive	–
O=C(c1cc2c(cc1F)OC(c1ccc(F)cc1)(c1ccc(Cl)cc1Cl)O2)N1CCOCC1 (stereo unspecified)	inactive	–
COc1ccc(C2COc3cc(O)ccc3C2)c(O)c1 (stereo unspecified)	inactive	–
C=C1C(OC2OCC(O)C(O)C2O)CC2C(C)(C)C(O)CCC2(C)C1CC/C(C)=C\CO (stereo unspecified)	inactive	–
CCN1CCN(Cc2ccc(NC(=O)c3ccc(C)c(NC(=O)c4cncc(-c5cccs5)c4)c3)cc2C(F)(F)F)CC1	inactive	–
CN1CCC(Nc2nc(Nc3ccc(Oc4ccccc4)cc3)c3c(=O)[nH]cc(Br)c3n2)CC1	inactive	–
C/C(=C\CCC(C)CCO)C(=O)O[C@@H]1[C@@H](O)[C@H](OC2OC=C(C(=O)O)C3CCC(C)(O)C23)O[C@H](CO)[C@H]1O (stereo partly specified)	inactive	–
C=C1CCC2C(C)(C)C(O)CCC2(C)C1CCC(C)CCOC(C)=O (stereo unspecified)	inactive	–
CC1=CC2/C=C(\C)CC[C@@H](O)[C@@H](O)[C@@H]3O[C@@H]3C(=O)[C@]23C(=O)N[C@@H](CC(C)C)[C@@H]3[C@@H]1C (stereo partly specified)	inactive	–
C=C[C@H]1C(O[C@@H]2O[C@H](CO)[C@@H](O)[C@H](O)[C@H]2O)OC=C2C(=O)N3CCc4c([nH]c5ccccc45)C3CC21 (stereo partly specified)	inactive	–
CC(C)c1nc(-c2ccc(NC(=O)Nc3cccc(C(F)(F)F)c3)c3ccccc23)c2c(N)nccn12	inactive	–
CC1(C)CCC[C@]2(C)[C@H]3CC(=O)O[C@]3(C)CC[C@@H]12	inactive	–
Cc1cc(OCc2nc(-c3ccccc3Cl)cs2)ccc1OCC(=O)O	14.1 µM (active)	–
C=CC(C)(O)C(O)CC1C(C)(O)C(O)C(O)C2C(C)(C)CCCC21C (stereo unspecified)	inactive	–
Cn1cc(-c2ccc3nnc(Sc4ccc5nn(C)cc5c4)n3n2)cn1	inactive	–
CC(C)(C(=O)NCC(F)(F)C(F)(F)F)C(=O)NC1C(=O)Nc2ccccc2-c2ccccc21 (stereo unspecified)	inactive	–
COC(=O)c1ccnc(-c2cc(C(=O)NCCc3ccccc3)ccn2)c1	inactive	–
CC1OC(OCC2OC(OC3CCC4(C)C(CCC5(C)C4CC=C4C6CC(C)(C)CCC6(C(=O)OC6OC(CO)C(O)C(O)C6O)CCC45C)C3(C)CO)C(O)C(O)C2O)C(O)C(O)C1O (stereo unspecified)	inactive	–
COC(=O)c1c(C)cc(OC(=O)c2c(C)cc(OC)cc2OC)cc1O[C@@H]1O[C@H](CO)[C@@H](O)[C@H](O)[C@H]1O	inactive	–
